Tests used:
Test in all cases: thermal shift delta Tm vs DMSO control; higher = stronger stabilization (binding)
Details in all cases: 12.5 µM; protein concentration 2 µM
[1] = tested on: LOC_OS01G01410-cb001
In short: (§1)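 Heating from 25°C to 95°C at 0.05°C/s, fluorescence was recorded for 19.5 μl wells of 2 μM E. coli-expressed, purified rice kinase domain in 100 mM potassium phosphate pH 7.5, 150 mM NaCl, 10% glycerol and 5 × SYPRO Orange with compound in DMSO. Boltzmann fits gave melting temperatures for this differential scanning fluorimetry assay. The shift reported is the mean of three replicates against the DMSO-only protein.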

[2] = tested on: LOC_OS01G02750-cb003
In short: as §1

[3] = tested on: LOC_OS01G10900-cb004
In short: as §1

[4] = tested on: LOC_OS01G13800-cb001
In short: as §1

[5] = tested on: LOC_OS01G14860-cb001
In short: as §1

[6] = tested on: LOC_OS01G21960-cb002
In short: as §1

[7] = tested on: LOC_OS01G39600-cb002
In short: as §1

[8] = tested on: LOC_OS01G48390-cb002
In short: as §1

[9] = tested on: LOC_OS01G51400-cb002
In short: as §1

[10] = tested on: T1, LOC_OS01G52050-cb004
T1 sequence (whole entry): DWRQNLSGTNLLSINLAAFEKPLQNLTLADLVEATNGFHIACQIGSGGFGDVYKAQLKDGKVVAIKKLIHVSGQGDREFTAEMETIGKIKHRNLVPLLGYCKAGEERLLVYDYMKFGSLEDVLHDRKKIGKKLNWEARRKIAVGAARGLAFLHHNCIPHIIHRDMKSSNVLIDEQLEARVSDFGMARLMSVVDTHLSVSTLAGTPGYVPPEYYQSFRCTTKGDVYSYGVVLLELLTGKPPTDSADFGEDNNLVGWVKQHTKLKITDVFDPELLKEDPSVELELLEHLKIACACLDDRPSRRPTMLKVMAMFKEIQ
In short: as §1
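Further: purified Escherichia coli-expressed rice kinase domain construct.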

SMILES	thermal shift delta Tm [1] [°C]	thermal shift delta Tm [2] [°C]	thermal shift delta Tm [3] [°C]	thermal shift delta Tm [4] [°C]	thermal shift delta Tm [5] [°C]	thermal shift delta Tm [6] [°C]	thermal shift delta Tm [7] [°C]	thermal shift delta Tm [8] [°C]	thermal shift delta Tm [9] [°C]	thermal shift delta Tm [10] [°C]
Cc1cc(Nc2cc(N3CCN(C)CC3)nc(/C=C/c3ccccc3)n2)n[nH]1 [ENMD-2076 L-(+)-Tartaric acid]	2.38	2.56	1.86	-0.25	4.33	2.63	1.94	3.3	0.81	4.1
O=C(c1ccc(F)c(F)c1Nc1ccc(I)cc1F)N1CC(O)([C@@H]2CCCCN2)C1 [Cobimetinib (GDC-0973, RG7420)]	0.62	1.67	0.3	0.01	0.39	0.36	-0.03	0.12	0.29	0.44
CC(C)Oc1ccc(-c2nn([C@@H](C)c3oc4ccc(F)cc4c(=O)c3-c3cccc(F)c3)c3ncnc(N)c23)cc1F	0.45	1.4	0.72	0.18	0.59	0.77	-0.2	1.45	0.32	0.73
COc1cc(N2CCC(N)CC2)ccc1Nc1ncc(Cl)c(-c2c[nH]c3ccccc23)n1	0.82	0.87	2.95	-0.64	1.41	3.79	-2.78	0.17	1.21	5.27
CN1CCC(COc2cnc(-c3cccc(Cn4nc(-c5cccc(C#N)c5)ccc4=O)c3)nc2)CC1	0.33	0.27	0.17	-0.5	0.03	0.05	0.63	0.2	0.24	0.04
C=CC(=O)Nc1cccc(Nc2nc(Nc3ccc(Oc4ccnc(C(=O)NC)c4)cc3)ncc2F)c1	4.52	1.34	1.05	0.7	4.66	2.14	1.74	0.98	0.31	3.1
CC(C)S(=O)(=O)c1ccc2nccc(Nc3ccc4scnc4c3)c2c1	0.88	1.53	0.44	0.78	0.59	0.58	0.91	2.39	0.31	3.11
c1cc(-c2cnn3cc(-c4ccc(OCCN5CCCCC5)cc4)cnc23)ccn1 [Dorsomorphin 2HCl]	4.71	10.2	8.66	0.11	2.59	3	7.6	5.88	0.21	6.74
CCN(CC)CCNC(=O)c1c(C)[nH]c(/C=C2\C(=O)Nc3ccc(-c4csc(-c5ccccc5)n4)cc32)c1C [Amcasertib (BBI503)]	3.77	0.02	5.39	-0.01	1.64	1.66	4.12	-0.28	0.02	-0.1
C#Cc1cccc(Nc2ncnc3cc(OCCOC)c(OCCO)cc23)c1	1.63	0.85	1.08	0.74	0.28	0.99	2.63	2.12	0.19	1.63
COc1cc2ncnc(Nc3ccc(O)c(Br)c3)c2cc1OC	1.47	-0.02	0.65	-0.02	0.9	0.93	-1.06	3	0.29	1.31
CC1(C)OC(=O)C=C[C@]2(C)[C@H]3CC[C@@]4(C)[C@H](c5ccoc5)OC(=O)[C@H]5O[C@]54[C@]3(C)C(=O)C[C@@H]12 [Obacunone]	0.06	0.16	0.26	0.37	0.35	0.13	-0.45	0.82	-0.06	3
CC(C)c1cnn2c(NCc3ccccc3-n3cccn3)nc(OC3CCCNC3)nc12 (stereo not given)	0	1.24	0.29	0.99	0.39	1.47	-0.1	0.28	0.35	0.43
Cc1ccc(-n2nc(C(C)(C)C)cc2NC(=O)Nc2ccc(OCCN3CCOCC3)c3ccccc23)cc1 [Doramapimod (BIRB 796)]	0.6	0.28	0.4	0.47	1.26	0.35	0.04	0.73	0.2	1.1
N#Cc1ccc2[nH]c(O)c(-c3ccc(CN4CCOCC4)cn3)c2c1	0.79	1.84	0.41	-0.53	6.12	0.79	1.95	1.33	0.34	0.44
CCN1CCN(Cc2ccc(C(=O)Nc3ccc(C)c(Oc4ccc5c(c4)CC(=O)N5)c3)cc2C(F)(F)F)CC1	0.03	1.85	2.1	0.59	0.51	1.73	-0.14	0.94	0.25	1.08
CC(C)CCN1c2nc(Nc3cc(F)c(O)c(F)c3)ncc2N(C)C(=O)C1C (stereo not given)	2.96	1.52	2.63	0.08	3.74	1.92	3.67	1.58	0.67	5.38
Cc1cc(Nc2cc(Cl)nc(Oc3ccc([N+](=O)[O-])cc3)n2)n[nH]1 [Autophinib]	2.53	3.49	2.92	-0.1	7.77	1.42	1.82	4.13	0.51	5.57
FC(F)(F)c1ccc(CNc2ccc(Cc3c[nH]c4ncc(Cl)cc34)cn2)cn1 [Pexidartinib (PLX3397)]	1.9	3.35	3.09	0.85	1.22	2.07	2.41	6.28	0.37	10.2
